According to PubChem BioAssay AID485364 (National Center for Advancing Translational Sciences (NCATS), 2010):
In all, about 360,000 compounds went through this assay and about 11,000 (3.1%) were called active. A call without a number means that no potency is given here. Not shown: some 4% with an inconclusive outcome. The call rests on the fitted dose curve; in most records, active means well fitted inhibition curve with a large enough effect; inconclusive means small, poorly fitted or top-dose-only effect; inactive means no such curve, though single readings can be large or run the other way. The sample as a whole holds a higher share of actives than the screen did.

Biological target: Schistosoma mansoni thioredoxin glutathione reductase (TGR) (UniProt Q962Y6)
Assay: qHTS Assay for the Inhibitors of Schistosoma Mansoni Peroxiredoxins; further: nearly all actives have a fitted effect of over 60% in size
Settings: purified TGR, DTNB reduction, TNB absorbance 405 nm; series mostly up to 114 µM
Summary of the method: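 Kinetic colorimetric format: TGR-catalysed, NADPH-driven DTNB reduction monitored via TNB absorbance. Enzyme dispensed at 20 nM; compound exposure 15 min at room temperature before reaction start.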
Potency means the concentration at half of the fitted maximal effect.

| SMILES | Potency |
| --- | --- |
| COc1ccccc1N1CCN(c2ccc(=O)n(CC(=O)NCc3ccc(OC(C)C)cc3)n2)CC1 | inactive |
| COc1ccc(C2CC(c3ccc(C)cc3)Nc3ncnn32)cc1 (stereo not drawn) | inactive |
| Cc1c(NC(=O)CCCOc2ccccc2)cccc1[N+](=O)[O-] | inactive |
| Cc1ccc(-n2c(=O)c3cccnc3n2CC(=O)Nc2ccccc2C(F)(F)F)cc1C | inactive |
| COc1cc(CN2CCC(n3nccc3NC(=O)CCCc3ccccc3)CC2)ccc1O | 44.7 µM (active) |
| Cc1ccc(CCNC(=O)C2CCN(c3nnc(-n4cccc4CNc4ccc(C)cc4)s3)CC2)cc1 | inactive |
| Cc1ccc(NNC(=O)C2CCC2)cc1C | 56.2 µM (active) |
| C=CCn1c(CSc2nc3ccccc3s2)nnc1SCC(=O)NCc1ccco1 | 11.2 µM (active) |
| Cc1ccc(S(=O)(=O)N2CCCC2C(=O)NCc2ccco2)cc1 (stereo not drawn) | 50.1 µM (active) |
| COc1ccc(C2=CC(c3ccccc3Cl)n3nc(-c4ccc(Cl)cc4)nc3N2)cc1 (stereo not drawn) | inactive |
| Cc1onc(-c2ccc(F)cc2F)c1C(=O)Nc1cccc(C(F)(F)F)c1 | inactive |
| Cc1cc(=O)[nH]c(N/N=C/c2ccc3c(c2)OCCO3)n1 | 39.8 µM (active) |
| COc1cccc(N2C(=O)CC(N3CCN(S(=O)(=O)c4ccccc4)CC3)C2=O)c1 (stereo not drawn) | 39.8 µM (active) |
| COc1ccc(C2C=C(c3ccc(Br)cc3)Nc3nc(NS(C)(=O)=O)nn32)cc1 (stereo not drawn) | 22.4 µM (active) |
| Cc1ccc(C)c(CN2C(=O)c3ccccc3S(=O)c3ccc(C(=O)N4CCOCC4)cc32)c1 (stereo not drawn) | inactive |
| CCCCN(CCCNC(=O)c1cc(Nc2ccccc2OC)nc2ccccc12)c1ccccc1 | inactive |
| CCOC(=O)c1ccc(-c2ccc(/C=C(\C#N)C(=O)Nc3ccc(OCC)cc3)o2)cc1 | inactive |
| COc1cc(N2C(=O)CSC2=S)cc(OC)c1OC | inactive |
| O=C(CSc1nc2c(c(=O)[nH]1)CN(Cc1ccc3c(c1)OCO3)CC2)Nc1cc(F)ccc1F | inactive |
| CCOC(=O)c1cc2c(=O)n3ccccc3nc2n(Cc2ccco2)c1=NC(=O)c1ccc(F)cc1 | inactive |
| COc1ccc(S(=O)(=O)NCC(c2ccc(N(C)C)cc2)N2CCCC2)cc1 (stereo not drawn) | inactive |
| CCOC(=O)C1(Cc2ccccc2C)CCCN(C(=O)c2ccc(COC)o2)C1 (stereo not drawn) | 15.8 µM (active) |
| COc1cc(Nc2nc(-c3ccc(OC)c(OC)c3)nc3ccccc23)cc(OC)c1 | inactive |
| Cc1ccc(Cl)cc1N1CCN(C(=O)C2CCC(CNS(=O)(=O)c3cccs3)CC2)CC1 (stereo not drawn) | inactive |
| O=C(NCc1ccncc1)C(=O)NCc1ccco1 | inactive |

| SMILES | Potency |
| --- | --- |
| CC(C)(C)OC(=O)N1CCC(c2c(C(=O)NCc3ccccn3)cnn2-c2ccc(F)cc2)CC1 | inactive |
| Cc1cc(C)cc(C(=O)NCCN2CCOCC2)c1 | inactive |
| CC1CCCN(S(=O)(=O)c2ccc(-c3ccc(=O)[nH]n3)o2)C1 (stereo not drawn) | 28.2 µM (active) |
| O=C(CSc1nc(-c2ccccc2)cs1)Nc1cccc([N+](=O)[O-])c1 | inactive |
| CNCC(O)c1ccc(O)c(O)c1 (stereo not drawn) | 44.7 µM (active) |
| CCOc1ccc(Nc2nc3c(S(=O)(=O)c4cccc(Cl)c4)nnn3c3ccsc23)cc1 | inactive |
| Cc1ccc(CCNC(=O)Cn2c(-c3cccs3)cc3cc(F)ccc32)cc1 | inactive |
| O=C(CSc1nnc(-c2ccc(NS(=O)(=O)c3ccccc3)cc2)o1)NCC1CCCO1 (stereo not drawn) | inactive |
| CN(C)CCCn1c(N)c(C#N)c2nc(C#N)c(C#N)nc21 | 20 µM (active) |
| COc1cccc(C(=O)N(Cc2cccc(Cl)c2)Cc2ccco2)c1 | inactive |
| Cc1c(NC(=S)NCc2ccc(F)cc2)cccc1[N+](=O)[O-] | inactive |
| Cc1ccc(-c2nnc(Nc3ccc(OCC(N)=O)cc3)c3ccccc23)cc1S(=O)(=O)NCC1CCCO1 (stereo not drawn) | inactive |
| CCOC(=O)COc1nc(C)cc(C(F)(F)F)c1C#N | inactive |
| CC(C)CN1CCNC(=O)C1CC(=O)N(C)CC1CCOCC1 (stereo not drawn) | inactive |
| CC(=O)Nc1ccc(S(=O)(=O)NCCc2ccccc2)cc1 | inactive |
| CSc1ccccc1NC(=O)COC(=O)CCCOc1ccc(C)cc1 | inactive |
| CCc1ccccc1NS(=O)(=O)c1ccc2nc(-c3ccccc3)[nH]c2c1 | inactive |
| Cc1ccc(Cl)cc1N1CCN(C(=O)CN2C(=O)COc3ccc(S(=O)(=O)N4CCOCC4)cc32)CC1 | inactive |
| COc1ccc(-c2nn(CC(=O)NC3CCCC3)c3c2cnc2ccc(F)cc23)cc1 | inactive |
| CS(=O)(=O)Nc1cccc(C2=NN(S(=O)(=O)c3ccccc3)C(c3cccs3)C2)c1 (stereo not drawn) | inactive |
| COc1ccc2oc(=N)c(C(=O)Nc3ccc(Br)cc3)cc2c1 | inactive |
| CCN(CC)CCNC(=O)CN1N=C(c2ccc(OC)cc2)CCC1=O | inactive |
| NS(=O)(=O)c1ccc(CCNC(=O)CCCCCn2c(=O)[nH]c3ccccc3c2=O)cc1 | inactive |
| COc1ccc(C(=O)NN2C(=O)C3C(c4ccccc4)C=CC(c4ccccc4)C3C2=O)cc1 (stereo not drawn) | inactive |
| COc1ccc(N2C(=O)CC(Nc3ccc(F)cc3)C2=O)c([N+](=O)[O-])c1 (stereo not drawn) | inactive |

| SMILES | Potency |
| --- | --- |
| O=C(NN1C(=O)C2C3C=CC(O3)C2C1=O)c1ccncc1 (stereo not drawn) | 20 µM (active) |
| CC(C)c1ccc(C2C(C(=O)c3ccco3)=C(O)C(=O)N2CC2CCCO2)cc1 (stereo not drawn) | inactive |
| Cc1ccc(C)c(N2CCN(CCCNC(=O)Nc3ccc(Cl)cc3)CC2)c1 | inactive |
| Cc1c2cnn(CC(=O)NCc3ccccn3)c(=O)c2c(C)n1Cc1ccc(Cl)cc1 | 44.7 µM (active) |
| O=C1c2ccccc2C(=O)N1CCC(O)C[N+](=O)[O-] (stereo not drawn) | 28.2 µM (active) |
| O=S(=O)(Nc1ncccn1)c1ccc(NS(=O)(=O)c2cccc(Cl)c2Cl)cc1 | inactive |
| COc1cc(/C=C2/C(=O)NN(c3ccc(F)cc3)C2=O)cc([N+](=O)[O-])c1O | inactive |
| CC(C)c1ccc(NC(=O)C2CCN(c3nc(-c4ccc(C(C)C)cc4)no3)CC2)cc1 | inactive |
| CCC(=O)N1CCc2cc(Br)cc(S(=O)(=O)CCC(=O)NCCc3ccc(OC)c(OC)c3)c21 | inactive |
| Cc1ccc(-c2csc(NC3OC(=O)c4ccccc43)n2)cc1 (stereo not drawn) | 28.2 µM (active) |
| CCc1ccc2ncc3c(-c4ccc(C)cc4)nn(CC(=O)NCc4ccccc4)c3c2c1 | inactive |
| C=CCn1c(SCC(=O)NCCCO)nc2sc3c(c2c1=O)CCC3 | inactive |
| O=C(CCS(=O)(=O)c1ccc2c(c1)NC(=O)CO2)Nc1cccc(C(F)(F)F)c1 | inactive |
| CCSc1nnc2c(n1)OC(c1ccc(OCC(=O)O)cc1)Nc1ccccc1-2 (stereo not drawn) | inactive |
| NS(=O)(=O)c1ccc(-c2ccc(/C=C3\SC(=O)NC3=O)o2)cc1 | inactive |
| CCOC(=O)Nc1sc(C(=O)N(C)C)c(C)c1C(=O)OCC | inactive |
| COc1cccc(N2C(=O)CN(Cc3ccccc3)C2=S)c1 | inactive |
| O=C(Nc1ccccc1N1CCCCC1)c1ccc2nccnc2c1 | 79.4 µM (active) |
| Fc1ccc(-c2nc(Nc3cccc(Cl)c3)nc3c2COc2ccccc2-3)cc1 | inactive |
| O=C(c1ccc2c(c1)N(Cc1ccc(Cl)cc1)C(=O)c1ccccc1S2(=O)=O)N1CCCCC1 | inactive |
| CN(Cc1ccccc1)C(=O)CCS(=O)(=O)c1cc(Br)cc2c1N(C(=O)C1CC1)CC2 | inactive |
| CNc1ccc(NC(C)=O)cc1[N+](=O)[O-] | inactive |
| COc1ccccc1Nc1nc(N)nc(N)c1S(=O)(=O)c1ccccc1 | inactive |
| CC(C)CNC(=O)COC(=O)/C=C/c1ccco1 | inactive |
| CC(C)(C)c1ccc(C(=O)NCC(c2ccco2)S(=O)(=O)c2ccc(F)cc2)cc1 (stereo not drawn) | 11.2 µM (active) |

| SMILES | Potency |
| --- | --- |
| Cc1ccc(Nc2c(-c3ccc(C)s3)nc3ccccn23)cc1 | inactive |
| Fc1cccc(-n2ncc3c2ncn2nc(-c4ccccc4Cl)nc32)c1 | inactive |
| CC(=O)c1ccc(N2CCN(c3nc4c(S(=O)(=O)c5ccccc5)nnn4c4ccc(Cl)cc34)CC2)cc1 | inactive |
| C=CCSc1nnc(N2C(=O)C(O)=C(C(=O)c3ccco3)C2c2ccc(F)cc2)s1 (stereo not drawn) | 14.1 µM (active) |
| CCOC(=O)c1ccc(CN(Cc2ccccc2)S(=O)(=O)c2ccc(Cl)cc2)cc1 | inactive |
| CC(C)CC(=O)NCC(c1ccc2c(c1)OCO2)N1CCN(c2ccc(F)cc2)CC1 (stereo not drawn) | inactive |
| COc1ccc(C(=O)C2CN(C)CC2C(=O)c2ccc(OC)cc2)cc1 (stereo not drawn) | inactive |
| Cc1ccc(CNC(=O)C2(C(F)(F)F)C/C(=C\Cc3ccccc3)CCCO2)o1 (stereo not drawn) | 20 µM (active) |
| Clc1ccc(CSc2nnc3c(n2)[nH]c2ccccc23)cc1 | inactive |
| O=C(/C=C/c1ccc(Cl)cc1Cl)c1cccnc1 | 8.91 µM (active) |
| CN(CCOc1ccccc1)C(=O)c1cc(-c2ccco2)nc2ccccc12 | 3.16 µM (active) |
| CCN(CC)c1ccc(NC(=O)CN2CCN(CC(=O)Nc3ccc(Cl)cc3)CC2)cc1 | inactive |
| CC(C)(C)c1ccc(S(=O)(=O)Nc2ccc(O)c(Sc3nc4ccccc4s3)c2)cc1 | inactive |
| O=C(CCc1cn(Cc2ccc(F)cc2)c2ccccc12)NC1CCCCC1 | inactive |
| COc1ccc(C2C(C(C)=O)=C(O)C(=O)N2c2nccs2)cc1 (stereo not drawn) | inactive |
| O=C(C1CC(=O)N(c2ccc(F)cc2)C1)N1CCN(c2ccccc2)CC1 (stereo not drawn) | inactive |
| COc1ccccc1CNS(=O)(=O)c1cc(Br)cc2c1N(C(C)=O)C(C)C2 (stereo not drawn) | inactive |
| O=C(NN1C(=O)C2C3C=CC(C3)C2C1=O)c1ccco1 (stereo not drawn) | inactive |
| CCCN(CCC)CCCNC(=O)Cn1cc2c(n1)-c1c(oc(C(=O)N3CCCC3)c1C)CC2 | inactive |
| CCc1cccc(CC)c1NC(=S)NCc1ccc2[nH]c(C)cc2c1 | inactive |
| CCOC(=O)C1CCN(C(=O)CSc2c3c(nc4ccc(Cl)cc24)CCCC3)CC1 | inactive |
| CCN1C(=O)[C@@H]2[C@@H](c3ccc(-c4cccc(Cl)c4)cc3)N3CCC[C@@]3(C(=O)OC)[C@@H]2C1=O | 22.4 µM (active) |
| CCOC(=O)C(=O)Nc1nc(-c2ccccc2)c(CC)s1 | inactive |
